# Experimental data taken from the supplement of paper PMC5662767.
# Counter-ions that a name gives are not always drawn.
# Test system: Drosophila S2 cl14 SmoIP sensor cells
# Assay: normalized SmoIP GFP fluorescence (untreated unstimulated = 0%, untreated Hh-stimulated = 100%); higher = more Smo activation sensor fluorescence
# Conditions: stimulation: mock conditioned medium (-Hh); compound concentration: 2 uM; 24 h
# 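Also: flow cytometry read-out as median GFP intensity of gated cells, compounds added 30 min before Hh-conditioned or mock medium, mock-treated cells serving as unstimulated baseline.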
row,Structure (SMILES),normalized SmoIP GFP fluorescence [%]
1,C=C1C(=O)O[C@@H]2/C=C(\C)CC/C=C(\C)CC[C@@H]12 [Costunolide],27.4
2,COc1cc2/c(=N/c3ccc(Br)cc3F)nc[nH]c2cc1OCC1CCN(C)CC1 [Vandetanib],60.9
3,CC(C)C[C@H](NC(=O)[C@@H](NC(=O)c1cccc(-c2ccccc2)n1)[C@@H](C)O)B(O)O,64.4
4,COc1ccc(-c2nc(N3CCOCC3)c3sc(CN(C)c4ncc(C(=O)NO)cn4)cc3n2)cn1 [cudc-907],82.3
5,COc1cc2nccc(Oc3ccc(NC(=O)C4(C(=O)Nc5ccc(F)cc5)CC4)cc3)c2cc1OC,3.51
6,O=c1cc(-c2cccc3c2Sc2ccccc2S3)oc(N2CCOCC2)c1,2.43
7,COC(=O)N[C@H](C(=O)N[C@@H](Cc1ccccc1)[C@@H](O)CN(Cc1ccc(-c2ccccn2)cc1)NC(=O)[C@@H](NC(=O)OC)C(C)(C)C)C(C)(C)C [Atazanavir],-0.0496
8,Cc1[nH]c2ccccc2c1CCNCc1ccc(/C=C/C(=O)NO)cc1,81.3
9,Oc1nc(-c2ccc(C(F)(F)F)cc2)nc2c1CSCC2,5.66
10,CCOC(=O)N1CCC(=C2c3ccc(Cl)cc3CCc3cccnc32)CC1 [Loratadine],11
11,CCOc1cc(CC(=O)N[C@@H](CC(C)C)c2ccccc2N2CCCCC2)ccc1C(=O)O [Repaglinide],6.52
12,CCOC(=O)[C@H](CCc1ccccc1)N[C@H]1CCc2ccccc2N(CC(=O)O)C1=O [Benazepril-hydrochloride],1.35
13,O=C(NOC[C@H](O)CO)c1ccc(F)c(F)c1Nc1ccc(I)cc1F,77.1
